Screening data as filed in PubChem BioAssay.
Compounds with a hit are over-represented: about 3.1% of the library has one in this group of screens.
Mito fusion act = blocks mitochondrial division or promotes mitochondrial fusion; S. cerevisiae fusion-defective mutant growth rescue, CellTiterGlo 48 h; Potency, µM (titrated, usually from 46.1 µM), actives largely listed as activators; actives 0.23% (n = 320,000); also: nearly all actives have a fitted effect of over 45% in size
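Read-out: ATP-based luminescence (CellTiterGlo, 10 min ambient) reporting growth of fusion-defective ts yeast after 48 hours at 37C on glycerol/ethanol YPEG medium in the presence of compound.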
TrxR1 inh = inhibitors of rat thioredoxin reductase 1; recombinant rTrxR1, NADPH fluorescence consumption, selenite substrate; AID 588453; O89049; actives 1% (n = 390,000); Potency, µM (series often up to 114 µM), actives largely listed as inhibitors; also: nearly all actives have a fitted effect of over 65% in size
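Rat TrxR1 (90 nM in the dispensed reagent) was pre-reduced with 400 uM NADPH for 5 min at room temperature, then incubated with compound for 15 min. After 400 uM selenite was added, NADPH fluorescence (Ex 340/Em 450 nm) was followed for 8 min.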
A549 tox = counter-screen for Nrf2 inhibitors: cytotoxicity in A549 cells. Potency, µM (titrated, usually from 46 µM), hits mostly inhibitors. actives 0.16% (n = 390,000). A549 ARE-Fluc cells, CellTiter-Fluor viability, 18-24 h. AID 504648
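Cytotoxicity counterscreen: CellTiter-Fluor fluorescence was measured in A549 ARE_Fluc cells after 18-24 h of compound exposure in a concentration series. The subsequent BugLite luminescent read reports ARE-luciferase activity.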
Nrf2 block = blocks Nrf2 signaling; Potency, µM (titrated, usually from 46 µM), hits mostly inhibitors; A549 ARE-Fluc reporter, luciferase luminescence, 18-24 h; actives 2.1% (n = 360,000); AID 504444; also: nearly all actives have a fitted effect of over 60% in size
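Reporter: ARE-Fluc in A549. Exposure: 18-24 h, 37 °C, 5% CO2, 5% FBS OPTI-MEM. Readouts: fluorescent cytotoxicity (CellTiter-Fluor), then luminescent Nrf2 signal after BugLite.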
TrxR1 substrate = rat thioredoxin reductase 1 substrate activity; O89049; purified TrxR1 substrate turnover, NADPH consumption readout; Potency, µM (series often up to 114 µM); actives 0.01% (n = 390,000); AID 588456; also: nearly all actives have a fitted effect of over 50% in size
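Rat TrxR1, dispensed at 90 nM, was prereduced with 400 uM NADPH (final) for 5 min at ~22 deg C, then incubated with compound 15 min before 400 uM selenite. A first-read NADPH fluorescence drop versus no-compound background flagged substrates.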
mIDH1 inhibitor = blocks human mutant IDH1 R132H enzyme; O75874; IDH1-R132H enzyme, NADPH consumption, diaphorase/resazurin fluorescence; Potency, µM (highest dose often 76.6 µM), hits mostly inhibitors; actives 0.093% (n = 390,000); AID 602179; also: nearly all actives have a fitted effect of over 65% in size
Target sequence (O75874 whole entry R132H, stated change not applied): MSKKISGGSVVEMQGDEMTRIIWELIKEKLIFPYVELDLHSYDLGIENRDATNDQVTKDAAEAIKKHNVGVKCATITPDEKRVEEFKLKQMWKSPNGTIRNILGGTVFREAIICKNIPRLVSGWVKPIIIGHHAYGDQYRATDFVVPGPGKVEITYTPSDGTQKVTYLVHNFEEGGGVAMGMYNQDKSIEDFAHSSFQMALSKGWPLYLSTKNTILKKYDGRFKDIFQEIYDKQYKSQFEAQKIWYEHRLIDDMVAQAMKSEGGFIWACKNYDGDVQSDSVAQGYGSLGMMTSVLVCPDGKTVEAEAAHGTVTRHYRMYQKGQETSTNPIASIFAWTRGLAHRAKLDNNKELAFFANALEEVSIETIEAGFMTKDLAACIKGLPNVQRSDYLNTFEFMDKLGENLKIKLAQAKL
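IDH1-R132H (0.5 ug/mL dispensed) in pH 7.5 Tris buffer was preincubated 30 min with compound, then given a substrate mix of 0.016 mM NADPH and 2 mM alpha-KG for 80 min at room temperature; remaining NADPH was read by diaphorase/resazurin fluorescence.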
Large screens that a line does not name were inactive. Calls follow the shape of the dose curve; as a rule, active = well fitted curve in the direction sought with a large enough effect; inconclusive = small, poorly fitted or top-dose-only effect, or another doubt; inactive = no such curve, though single readings can be large; an effect the other way counts as inactive or inconclusive.

CC1(C)CC(=O)C(C(c2ccc(F)cc2)C2C(=O)CC(C)(C)CC2=O)C(=O)C1	none
O=C(C[n+]1ccccc1Br)c1ccc2c(c1)CCCC2	none (no result: Mito fusion act, A549 tox, Nrf2 block, mIDH1 inhibitor)
Cc1ccc(N2C(=O)C3C4C=CC(CNC(=S)N5CCN(c6ccccn6)CC5)(O4)C3C2=O)cc1 (stereo not drawn)	TrxR1 inh 11µM
CCn1c(=O)c(C(=O)Nc2nc3ccccc3[nH]2)c(O)c2ccccc21	A549 tox 20.6µM, Nrf2 block 16.4µM
COc1ccccc1N1CCN(C(c2ccc(N(C)C)cc2)c2nnnn2CCc2ccccc2)CC1 (stereo not drawn)	TrxR1 inh 3.2µM
O=C1C2C3C=CC(CO)(O3)C2C(=O)N1c1ccc(-c2ccccc2)cc1 (stereo not drawn)	none (no result: TrxR1 inh, A549 tox, Nrf2 block, TrxR1 substrate, mIDH1 inhibitor)
CCCS(=O)(=O)N1CCCC(C(=O)NCCCOC)C1 (stereo not drawn)	none (no result: Mito fusion act, Nrf2 block)
Cc1ccc(N2C(=O)C3C4C=CC(CNC(=S)Nc5ccc(Cl)cc5)(O4)C3C2=O)cc1 (stereo not drawn)	TrxR1 inh 28µM, A549 tox inconclusive, Nrf2 block inconclusive
COc1ccc2c(Cl)c(C(N)=O)sc2c1	none
O=[N+]([O-])c1ccc(N2CCN(C(=S)Nc3cccc(F)c3)CC2)cc1	Nrf2 block 16.4µM
Cc1ccc(NCc2ccc(O)c3ncccc23)c(F)c1	Nrf2 block 20.6µM (no result: Mito fusion act, TrxR1 inh, TrxR1 substrate, mIDH1 inhibitor)
CC(=O)NCCCC(=O)NNC1CC(=O)N(c2cccc(Cl)c2)C1=O (stereo not drawn)	TrxR1 inh 14.1µM
COc1ccccc1Oc1nc2c(c(=O)n(C)c(=O)n2C)n1Cc1cccc(Br)c1	Nrf2 block 16.4µM (no result: Mito fusion act)
CC1(C)N=C(Nc2nc3ccccc3o2)NC2=C1C(=O)CCC2	Nrf2 block inconclusive (no result: Mito fusion act, TrxR1 inh, TrxR1 substrate, mIDH1 inhibitor)
C/C=C/COc1nc2c(c(=O)n(C)c(=O)n2C)n1C	none
O=C(Cc1nnc(CNC(=O)c2ccccc2)s1)Nc1ccc(C(F)(F)F)cc1Cl	none (no result: Mito fusion act, TrxR1 inh, TrxR1 substrate, mIDH1 inhibitor)
Cc1ccc(C(=O)n2nc(-c3ccco3)nc2N)cc1	TrxR1 inh inconclusive, Nrf2 block inconclusive
Cc1ccc(C)c(NC(=O)CN2C(=O)CCc3cc(S(=O)(=O)N4CCCCC4)ccc32)c1	none (no result: Mito fusion act, Nrf2 block)
Cc1ccc(NCC(=O)N/N=C\c2ccc([N+](=O)[O-])o2)cc1	TrxR1 inh inconclusive, A549 tox inconclusive, Nrf2 block 20.6µM
Cc1ccc(-c2csc3ncnc(N4CCN(Cc5ccccc5)CC4)c23)cc1	Nrf2 block 23µM
Cc1cc(C(=O)CS(=O)(=O)c2ccc(Cl)cc2)cc(C)c1O	TrxR1 inh 44.7µM
Cc1nc(C)c(-c2ccc(SCC(=O)Nc3cccc(F)c3)nn2)s1	A549 tox inconclusive, Nrf2 block 15µM
COc1ccc(OC)c(NC(=O)N2CCN(S(=O)(=O)c3ccc4c(ccn4C)c3)CC2)c1	none (no result: Mito fusion act, Nrf2 block)
CC(=O)Oc1ccc(-c2nc(-c3ccccc3)no2)cc1	none (no result: Mito fusion act, A549 tox, Nrf2 block, mIDH1 inhibitor)
CCOC(=O)c1c(N)sc(N)c1C(=O)OCC	none
CCC(c1nnnn1CS(=O)(=O)c1ccc(C)cc1)N1CCN(c2nc3ccccc3s2)CC1 (stereo not drawn)	Nrf2 block 8.2µM
CC(=O)NC(c1ccc(Cl)cc1)c1ccc2cccnc2c1O (stereo not drawn)	Nrf2 block inconclusive (no result: Mito fusion act)
COc1cc(NC(=O)CCc2c(C)nc3cc(-c4ccccc4)nn3c2C)cc(OC)c1OC	Nrf2 block 2.59µM (no result: Mito fusion act)
O=C(Cc1ccc[nH]c1=O)c1ccc(F)cc1	none (no result: Mito fusion act, A549 tox, Nrf2 block, mIDH1 inhibitor)
CC(NC(=O)c1ccc2c(c1)sc1nc(-c3ccc(F)cc3)cn12)C12CC3CC(CC(C3)C1)C2 (stereo not drawn)	Nrf2 block inconclusive (no result: Mito fusion act)
CCN(CC)c1ccc(NC(=O)Cn2cc3c(n2)CCC(C)C3)c(C)c1 (stereo not drawn)	Nrf2 block 13µM
COc1cc2c(C#N)c(N3CCN(c4ccccc4OC)CC3)nc(N)c2c(N)n1	Mito fusion act inconclusive, A549 tox inconclusive, Nrf2 block 16µM
CC(C)CNC(=O)C1Nc2ccc(OC(F)(F)F)cc2C2C=CCC12 (stereo not drawn)	TrxR1 inh inconclusive, Nrf2 block inconclusive (no result: Mito fusion act)
CCc1ccc2oc(C(=O)N(Cc3cccc(Cl)c3)Cc3ccco3)c(C)c2c1	Nrf2 block inconclusive (no result: Mito fusion act)
